Screening results (PubChem)
This is one part of a sample in which hits are shown more often than they occur.
DT40 TDP1 CPT – qHTS for Inhibitors of human tyrosyl-DNA phosphodiesterase 1 (TDP1): qHTS in cells in presence of CPT | chicken DT40 Tdp1-/-;hTDP1 cells + 20 nM CPT, ATP luminescence, 48 h | Potency, µM (series often up to 46.2 µM), for the others: top-dose activity change, negative = growth inhibition, most hits filed as inhibitors | 12% of 420,000 active | AID 686979, 2013; also: potency is read from the fitted curve at half-maximal effect; nearly all actives have a fitted effect of over 55% in size
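Chicken DT40 Tdp1-/- cells complemented with human TDP1, 400 cells/well, exposed to compounds plus 20 nM camptothecin for at least 48 h at 37 C; viability read as ATP content by CellTiter-Glo luminescence.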
HT1080 IDH1KD tx – qHTS for induction of synthetic lethality in tumor cells producing 2HG: qHTS for the HT-1080-IDH1KD cell line; HT-1080 IDH1 knockdown viability, ATP luminescence, 48 h; Potency, µM (series often up to 46.1 µM), for the others: top-dose activity, negative = toxicity, most hits filed as cytotoxic; 2% of 360,000 active;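 also: potency is read from the fitted curve at half-maximal effect; 0% = DMSO wells and -100% = cell-free medium wells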
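After a 2 h attachment period, IDH1KD HT-1080 cells took pin-transferred compound for 48 h at 37 °C; ATP-based luminescence after 10 min room-temperature reagent incubation reported viability.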
IL1B secr inh – qHTS for Inhibitors of Inflammasome Signaling: IL-1-beta AlphaLISA Primary Screen; 4.7% of 360,000 active; activity change, % at 57.5 µM; THP-1 LPS/ATP IL-1B secretion, AlphaLISA, 16 h; stronger effect = lower value; AID 743279, 2014; in the data active = activity change below about -50%; inconclusive = mostly about -30% to -49%
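Secreted IL-1B measured by AlphaLISA bead assay after 16 h compound exposure of THP-1 cells; compounds (final up to 57.5 uM) added 1 h before LPS (250 ng/mL) and ATP (1.25 mM) stimulation; lower signal means less secretion.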
DT40 TDP1 no CPT – qHTS for Inhibitors of human tyrosyl-DNA phosphodiesterase 1 (TDP1): qHTS in cells in absence of CPT. DT40 Tdp1-/- hTDP1 cells, no CPT, ATP luminescence, 48 h. Potency, µM (highest dose often 46.2 µM), for the others: at the highest dose activity change, negative = growth inhibition, hits mostly inhibitors. 15% of 420,000 active; also: potency is read from the fitted curve at half-maximal effect; nearly all actives have a fitted effect of over 55% in size
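Chicken DT40 Tdp1-/- cells stably complemented with human TDP1 were seeded at 400 cells/well with DMSO in place of 20 nM camptothecin. After compound pinning, cells grew at least 48 hr at 37 °C; viability read by CellTiter-Glo luminescence.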
HT1080NT lethal – qHTS for induction of synthetic lethality in tumor cells producing 2HG: qHTS for the HT-1080-NT fibrosarcoma cell line; HT-1080-NT fibrosarcoma viability, CellTiter-Glo ATP luminescence, 48 h; Potency, µM (top dose mostly 46.1 µM), for inactives: top-dose activity, negative = less viability, usual class: cytotoxic; 1.6% of 360,000 active;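 also: NT is the 2HG producing partner of a matched IDH1 knockdown line; potency is read from the fitted curve at half-maximal effect; 0% = DMSO-treated cells and -100% = media-only wells without cells; nearly all actives have a fitted effect of over 55% in size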
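HT-1080-NT fibrosarcoma cells (2HG-overproducing), 750 cells/well in RPMI with 5% FBS, dosed after 2 h and incubated 48 h at 37C. CellTiter-Glo luminescence normalized to DMSO and no-cell wells; concentration-response curves fitted and classed.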
ALOX12 inh – Primary qHTS assay for inhibitors of human arachidonate 12S-lipoxygenase (ALOX12): Round 2 | Polyunsaturated fatty acid lipoxygenase ALOX12 (Homo sapiens), P18054 | purified 12hLO, xylenol orange hydroperoxide absorbance | Potency, µM (titrated, usually from 108 µM), for the others: at the highest dose activity change, negative = inhibition, most hits filed as inhibitors | 1.1% of 580,000 active | AID 1671190, 2021; also: potency is read from the fitted curve at half-maximal effect
Target sequence (P18054 whole entry, looked up): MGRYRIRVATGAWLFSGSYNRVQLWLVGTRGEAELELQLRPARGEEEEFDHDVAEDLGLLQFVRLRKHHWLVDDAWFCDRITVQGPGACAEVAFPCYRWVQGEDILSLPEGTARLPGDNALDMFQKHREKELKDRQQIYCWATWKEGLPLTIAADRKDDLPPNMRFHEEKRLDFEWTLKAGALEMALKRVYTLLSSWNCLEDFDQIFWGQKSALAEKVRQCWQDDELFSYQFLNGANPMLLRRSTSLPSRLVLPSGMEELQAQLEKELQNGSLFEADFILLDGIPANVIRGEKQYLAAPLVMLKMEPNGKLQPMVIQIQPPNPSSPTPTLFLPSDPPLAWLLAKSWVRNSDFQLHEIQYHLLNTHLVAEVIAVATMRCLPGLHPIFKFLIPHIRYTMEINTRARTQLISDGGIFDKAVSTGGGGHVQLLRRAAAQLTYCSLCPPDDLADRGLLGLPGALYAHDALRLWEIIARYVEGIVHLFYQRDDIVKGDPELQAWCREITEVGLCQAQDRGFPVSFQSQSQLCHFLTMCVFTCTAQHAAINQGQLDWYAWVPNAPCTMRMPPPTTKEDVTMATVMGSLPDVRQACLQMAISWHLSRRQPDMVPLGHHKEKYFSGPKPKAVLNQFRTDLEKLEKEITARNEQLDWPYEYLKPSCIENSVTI
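Purified human 12hLO (150 nM final) in 25 mM Hepes, 0.01% Triton X-100, pH 7.0 was preincubated 15 min at room temperature with compound. Then 40 uM arachidonic acid was added, 30 min. Hydroperoxide was read by Fe-XO absorbance ratio 573/405 nm.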
Starred values were filed as active, the others as inactive; [ ] = dose if it differs, or a comment. Unless noted, calls follow the shape of the dose curve; as a rule, active = well fitted curve in the direction sought with a large enough effect; inconclusive = small, poorly fitted or top-dose-only effect, or another doubt; inactive = no such curve, though single readings can be large; an effect the other way counts as inactive or inconclusive. Unless noted, % is scaled to controls: 0 for no effect and ±100 for the full control effect.

Screening Cc1ccc(C)c(N2CCN(CC(=O)Nc3ccc4[nH]c(=O)[nH]c4c3)CC2)c1 returned DT40 TDP1 CPT -23%, HT1080 IDH1KD tx 0%, IL1B secr inh -5, DT40 TDP1 no CPT inconclusive, HT1080NT lethal -11% and ALOX12 inh 25%.
CSc1nc(Nc2ccc(Cl)cc2)c(C#N)c(=O)[nH]1 was read as DT40 TDP1 CPT 1%, HT1080 IDH1KD tx -7%, IL1B secr inh 17, DT40 TDP1 no CPT 17%, HT1080NT lethal -4% and ALOX12 inh 6.3µM*.
CCn1nc(C)c(CNC(=O)Nc2ccc(OC)cc2OC)c1C was read as ALOX12 inh 1%.
Screening COc1ccc(N=C2NC(=O)/C(=C\c3ccco3)S2)cc1 returned DT40 TDP1 CPT -12%, HT1080 IDH1KD tx -4%, IL1B secr inh 3, DT40 TDP1 no CPT inconclusive, HT1080NT lethal -1% and ALOX12 inh -9%.
Cn1c(=O)oc2cc(S(=O)(=O)NCc3ccc(C(=O)O)cc3)ccc21 was read as DT40 TDP1 CPT -4%, HT1080 IDH1KD tx -4%, IL1B secr inh 28, DT40 TDP1 no CPT 0%, HT1080NT lethal 0% and ALOX12 inh 2%.
`Cc1ccc(Cn2cc(/C=N/Nc3ccc([N+](=O)[O-])cn3)c3ccccc32)cc1` gave DT40 TDP1 CPT inconclusive, HT1080 IDH1KD tx inconclusive, IL1B secr inh 2, DT40 TDP1 no CPT 16µM*, HT1080NT lethal inconclusive and ALOX12 inh -6%.
Screening COc1cccc([S+](=O)([O-])N2CC3ON=C(C(=O)O)C3C2)c1 (stereo unspecified) returned ALOX12 inh 5%[6.33 µM].
For CCC12CN3CC(CC)(CN(C1)C3c1c(O)ccc3ccccc13)C2=O (stereo unspecified) the results were DT40 TDP1 CPT -3%, HT1080 IDH1KD tx -1%, IL1B secr inh 18, DT40 TDP1 no CPT -6%, HT1080NT lethal -2% and ALOX12 inh -7%.
COc1ccc(/C=C/C(=O)Nc2ccc(C)c(S(=O)(=O)N3CCOCC3)c2)cc1 was read as DT40 TDP1 CPT inconclusive, HT1080 IDH1KD tx 21µM*, IL1B secr inh -25, DT40 TDP1 no CPT 18µM*, HT1080NT lethal inconclusive and ALOX12 inh -8%.
For O=C(CC1Sc2ccc(C(F)(F)F)cc2NC1=O)Nc1ccc(OC(F)F)cc1 (stereo unspecified) the results were ALOX12 inh 1%.
OC(c1cccc(Cl)c1)c1ncc(-c2ccc(Oc3ccccc3)cc2)[nH]1 (stereo unspecified) was read as DT40 TDP1 CPT inconclusive, HT1080 IDH1KD tx inconclusive, IL1B secr inh -52*, DT40 TDP1 no CPT inconclusive, HT1080NT lethal inconclusive and ALOX12 inh inconclusive.
COc1ccc(C)cc1CN(C)C(=O)C1CCN(C(=O)c2cccc3ccccc23)CC1 was read as ALOX12 inh 1%.
Screening Cc1cc(F)ccc1C(O)c1ncc(-c2ccccc2)[nH]1 (stereo unspecified) returned DT40 TDP1 CPT -27%, HT1080 IDH1KD tx -9%, IL1B secr inh 43, DT40 TDP1 no CPT -18%, HT1080NT lethal -9% and ALOX12 inh inconclusive.
O=C(COc1ccc(Br)cc1CNC1CCCC1)Nc1ccccc1 was read as DT40 TDP1 CPT inconclusive, HT1080 IDH1KD tx inconclusive, IL1B secr inh -63*, DT40 TDP1 no CPT 18µM*, HT1080NT lethal inconclusive and ALOX12 inh 3%.
`Nc1nc(CN2CCN(c3ccccn3)CC2)nc(Nc2ccc(Cl)cc2)n1` gave DT40 TDP1 CPT inconclusive, HT1080 IDH1KD tx -30%, IL1B secr inh -22, DT40 TDP1 no CPT 6.5µM*, HT1080NT lethal -32% and ALOX12 inh -23%.
CCN(CC)S(=O)(=O)c1ccc(C(=O)Nc2ccc(Cc3ccncc3)cc2)cc1 was read as DT40 TDP1 CPT 16µM*, HT1080 IDH1KD tx -15%, IL1B secr inh -83*, DT40 TDP1 no CPT 15µM*, HT1080NT lethal 1% and ALOX12 inh -1%.
`Cc1cc2cc(C(=O)N3CCc4c([nH]c5ccccc45)C3c3ccccn3)ccc2o1` (stereo unspecified) gave DT40 TDP1 CPT inconclusive, HT1080 IDH1KD tx inconclusive, IL1B secr inh -25, DT40 TDP1 no CPT 18µM*, HT1080NT lethal -16% and ALOX12 inh 0%.
NC(=O)NC(=O)CSCc1ccccc1 was read as ALOX12 inh -8%.
`CCOC(=O)c1nc2ccccc2nc1N1CCN(C(=O)c2ccc(C)cc2)CC1` gave ALOX12 inh -6%.
`O=[N+]([O-])c1ccccc1Nc1c2ccccc2nc2ccccc12` gave DT40 TDP1 CPT 21µM*, HT1080 IDH1KD tx inconclusive, IL1B secr inh 7, DT40 TDP1 no CPT inconclusive, HT1080NT lethal -27% and ALOX12 inh 0%.
`CCOCCn1c(=O)[nH]c2cc(C(=O)N(C)Cc3cnn(C)c3)ccc21` gave ALOX12 inh -2%.
Screening CCn1c(-c2cc(Br)ccc2O)n[nH]c1=S returned DT40 TDP1 CPT -9%, HT1080 IDH1KD tx -23%, IL1B secr inh -23, DT40 TDP1 no CPT -21%, HT1080NT lethal 0% and ALOX12 inh 45µM*.
Screening O=C(Nc1ccnn1Cc1ccc(Cl)cc1)c1cc(=O)c2ccccc2o1 returned ALOX12 inh -25%.
Screening COc1ccc(C)cc1CN(C)C(=O)NCc1ccc(S(=O)(=O)N2CCCCC2)cc1 returned ALOX12 inh 48%.
For CCCc1ccc(Oc2cc(N3CCOCC3)nc(-c3ccccc3)n2)cc1 the results were DT40 TDP1 CPT 29µM*, HT1080 IDH1KD tx -12%, IL1B secr inh 12, DT40 TDP1 no CPT inconclusive, HT1080NT lethal -7% and ALOX12 inh -28%.
